Measurements published in the supplement of paper PMC9694430.

Experiments:
Assay in all cases: thermal shift delta Tm vs DMSO control; higher = stronger stabilization (binding)
Conditions in all cases: 12.5 µM; protein concentration 2 µM
LOC_OS02G45750-cb003 = tested on: LOC_OS02G45750-cb003
How it was run: (§1)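 The melting temperature shift given here is a triplicate mean, measured against protein that received only DMSO. Melting temperatures came from Boltzmann fits of differential scanning fluorimetry data on E. coli-expressed, purified rice kinase domain constructs. Each 19.5 μl well contained 2 μM kinase, 100 mM potassium phosphate pH 7.5, 150 mM NaCl, 10% glycerol, 5 × SYPRO Orange and compound in DMSO. Plates were scanned from 25°C to 95°C at 0.05°C/s.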

LOC_OS02G54510-cb004 = tested on: LOC_OS02G54510-cb004
How it was run: as §1

LOC_OS03G04050-cb001 = tested on: LOC_OS03G04050-cb001
How it was run: as §1

LOC_OS03G12390-cb001 = tested on: LOC_OS03G12390-cb001
How it was run: as §1

LOC_OS03G27990-cb004 = tested on: LOC_OS03G27990-cb004
How it was run: as §1

LOC_OS03G50450-cb001 = tested on: LOC_OS03G50450-cb001
How it was run: as §1

LOC_OS03G50810-cb003 = tested on: LOC_OS03G50810-cb003
How it was run: as §1

LOC_OS04G35114-cb001 = tested on: LOC_OS04G35114-cb001
How it was run: as §1

LOC_OS04G38480-cb003 = tested on: T1, LOC_OS04G38480-cb003
T1 sequence (whole entry): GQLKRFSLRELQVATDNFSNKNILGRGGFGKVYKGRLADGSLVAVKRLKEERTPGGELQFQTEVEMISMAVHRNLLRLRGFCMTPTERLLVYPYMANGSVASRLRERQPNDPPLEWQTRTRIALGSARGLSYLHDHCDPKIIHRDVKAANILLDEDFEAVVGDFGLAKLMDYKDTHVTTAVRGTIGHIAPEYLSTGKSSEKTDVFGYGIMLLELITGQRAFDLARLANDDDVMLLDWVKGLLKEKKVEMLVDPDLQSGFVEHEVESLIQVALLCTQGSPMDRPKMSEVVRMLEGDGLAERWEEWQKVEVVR
How it was run: as §1

LOC_OS04G41100-cb001 = tested on: T2, LOC_OS04G41100-cb001
T2 sequence (whole entry): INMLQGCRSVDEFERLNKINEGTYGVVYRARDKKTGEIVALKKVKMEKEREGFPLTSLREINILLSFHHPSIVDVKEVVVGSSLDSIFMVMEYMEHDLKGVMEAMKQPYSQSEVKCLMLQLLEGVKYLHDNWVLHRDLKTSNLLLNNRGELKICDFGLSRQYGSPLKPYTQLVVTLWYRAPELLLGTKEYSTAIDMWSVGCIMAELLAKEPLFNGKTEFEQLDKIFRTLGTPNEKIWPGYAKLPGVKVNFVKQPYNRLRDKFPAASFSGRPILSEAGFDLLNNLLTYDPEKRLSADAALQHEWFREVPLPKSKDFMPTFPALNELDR
How it was run: as §1

LOC_OS04G57630-cb004 = tested on: LOC_OS04G57630-cb004
How it was run: as §1

LOC_OS05G07850-cb002 = tested on: LOC_OS05G07850-cb002
How it was run: as §1

LOC_OS05G16824-cb004 = tested on: LOC_OS05G16824-cb004
How it was run: as §1

LOC_OS05G28520-cb001 = tested on: LOC_OS05G28520-cb001
How it was run: as §1

LOC_OS05G30820-cb001 = tested on: LOC_OS05G30820-cb001
How it was run: as §1

LOC_OS05G43570-cb004 = tested on: LOC_OS05G43570-cb004
How it was run: as §1

LOC_OS06G16330-cb003 = tested on: LOC_OS06G16330-cb003
How it was run: as §1

LOC_OS06G22820-cb001 = tested on: T3, LOC_OS06G22820-cb001
T3 sequence (whole entry): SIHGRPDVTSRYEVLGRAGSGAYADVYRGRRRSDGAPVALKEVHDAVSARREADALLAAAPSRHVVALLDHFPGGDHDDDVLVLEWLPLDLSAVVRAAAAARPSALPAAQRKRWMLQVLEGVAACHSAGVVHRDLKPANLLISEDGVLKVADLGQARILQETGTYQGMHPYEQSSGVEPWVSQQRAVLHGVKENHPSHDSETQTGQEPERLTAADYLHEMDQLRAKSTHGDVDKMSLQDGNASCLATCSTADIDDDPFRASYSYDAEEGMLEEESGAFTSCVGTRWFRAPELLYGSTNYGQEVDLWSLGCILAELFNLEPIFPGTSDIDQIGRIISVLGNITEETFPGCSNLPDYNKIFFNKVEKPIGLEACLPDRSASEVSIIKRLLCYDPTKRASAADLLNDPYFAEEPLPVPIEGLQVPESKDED
How it was run: as §1

LOC_OS07G06570-cb004 = tested on: LOC_OS07G06570-cb004
How it was run: as §1

LOC_OS07G07230-cb001 = tested on: LOC_OS07G07230-cb001
How it was run: as §1

Sequence of LOC_OS06G16330-cb003 (as listed by the source): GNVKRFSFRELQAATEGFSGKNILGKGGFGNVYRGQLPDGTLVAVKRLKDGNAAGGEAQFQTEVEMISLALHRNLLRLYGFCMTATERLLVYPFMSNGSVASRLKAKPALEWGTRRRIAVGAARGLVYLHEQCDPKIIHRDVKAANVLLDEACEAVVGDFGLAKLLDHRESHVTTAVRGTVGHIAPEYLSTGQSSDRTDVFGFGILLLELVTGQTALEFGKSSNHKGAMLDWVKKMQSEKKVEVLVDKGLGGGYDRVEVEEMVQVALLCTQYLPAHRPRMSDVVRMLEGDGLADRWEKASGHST

Compound | thermal shift delta Tm (LOC_OS02G45750-cb003) [°C] | thermal shift delta Tm (LOC_OS02G54510-cb004) [°C] | thermal shift delta Tm (LOC_OS03G04050-cb001) [°C] | thermal shift delta Tm (LOC_OS03G12390-cb001) [°C] | thermal shift delta Tm (LOC_OS03G27990-cb004) [°C] | thermal shift delta Tm (LOC_OS03G50450-cb001) [°C] | thermal shift delta Tm (LOC_OS03G50810-cb003) [°C] | thermal shift delta Tm (LOC_OS04G35114-cb001) [°C] | thermal shift delta Tm (LOC_OS04G38480-cb003) [°C] | thermal shift delta Tm (LOC_OS04G41100-cb001) [°C] | thermal shift delta Tm (LOC_OS04G57630-cb004) [°C] | thermal shift delta Tm (LOC_OS05G07850-cb002) [°C] | thermal shift delta Tm (LOC_OS05G16824-cb004) [°C] | thermal shift delta Tm (LOC_OS05G28520-cb001) [°C] | thermal shift delta Tm (LOC_OS05G30820-cb001) [°C] | thermal shift delta Tm (LOC_OS05G43570-cb004) [°C] | thermal shift delta Tm (LOC_OS06G16330-cb003) [°C] | thermal shift delta Tm (LOC_OS06G22820-cb001) [°C] | thermal shift delta Tm (LOC_OS07G06570-cb004) [°C] | thermal shift delta Tm (LOC_OS07G07230-cb001) [°C]
N#CC[C@H](C1CCCC1)n1cc(-c2ncnc3[nH]ccc23)cn1 | 0.42 | 1.39 | 0.15 | 2.16 | 0.41 | 0.17 | 0.46 | 0.65 | 1.14 | 0.66 | 0.1 | 6.97 | 1.27 | 0.17 | 0.76 | 1.05 | 3.75 | 0.57 | 1.16 | -0.53
CC(C)c1cnn2c(NCc3ccccc3-n3cccn3)nc(OC3CCCNC3)nc12 (stereo not given) | 0.32 | -0.14 | 0.32 | 0.22 | 0.11 | 0.09 | 0.5 | 0.48 | 1.13 | 0.57 | 0.19 | 0.48 | 1.46 | 0.66 | 0.31 | 0.57 | 0.17 | 1.22 | 0.4 | -0.33
COc1cc2ncc(-c3ccccc3)nc2cc1OC [Tyrphostin AG 1296] | 4.58 | -0.11 | 0.13 | 0.49 | 0.74 | 0.48 | 1.56 | 3.93 | 0.73 | 0.13 | 0.05 | 5.59 | 2.99 | -0.06 | 0.8 | 0.08 | 2.24 | 0.24 | 1.65 | 0.83
O=C(O)CCC(=O)Nc1ccc(Br)cn1 [Bikinin] | 0.64 | 0.11 | 0.3 | 0.13 | 0.19 | 0.33 | 0.43 | 0.74 | 1.47 | 0.42 | 0.15 | 0.5 | 0.58 | 0.89 | 0.45 | 0.76 | 0.72 | 0.48 | 0.42 | -0.18
Cc1ccc(CNc2ncnc3ccc(-c4ccc(CO)o4)cc23)o1 | 1.72 | 0.02 | 0.46 | 1.65 | 0.24 | 0.03 | -0.19 | 4.83 | 0.75 | 1.05 | 2.38 | 4.33 | -5.36 | -0.16 | 0.29 | 0.04 | 2.56 | 0.43 | 1.5 | 0.62
CN1CCN(c2ccc(Nc3cc(-c4cccc(-n5ccc6cc(C7CC7)cc(F)c6c5=O)c4CO)cn(C)c3=O)nc2)CC1 | 0.34 | -0.3 | 0.53 | -0.21 | 0.57 | 0.67 | 0.5 | 0.26 | 1.08 | 0.45 | 0.45 | 2.96 | 0.67 | 0.6 | 0.63 | 0.46 | 0.74 | 0.59 | 1.21 | 0.61
